Test results: PubChem BioAssay (EPA / NIEHS)
Results filed as inconclusive are left out. The source made the active and inactive calls. How the source made its calls: active means hit-call score of the fitted dose curve at least 0.9, where 1 is the maximum; inconclusive means response in the unintended direction; inactive means score below 0.9.

How the values were obtained:
[1] = target: zebrafish Estrogen Receptor (ER1), esr1 (gene 259252) (UniProt P57717); assay: ATG_zfER1_XSP2: Attagene TRANS-FACTORIAL Multi-Species (XSP2) HepG2 Assay for zebrafish Estrogen Receptor (ER1) (AID 2283816)
Summary of the method: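 After 24 h compound exposure, RNA from transfected HepG2 cells was reverse-transcribed and reporter transcripts resolved by capillary electrophoresis. The TRANS format reads exogenous zebrafish ER1-Gal4 chimera activity on GAL4-UAS elements; gain of signal against DMSO.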

[2] = target: chicken Estrogen Receptor (ERa), ESR1 (gene 396099) (UniProt P06212); assay: ATG_chERa_XSP2: Attagene TRANS-FACTORIAL Multi-Species (XSP2) HepG2 Assay for chicken Estrogen Receptor (ERa) (AID 2283817);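 further: actives raise reporter signal above DMSO so AC50 reflects ER activation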
Summary of the method: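 Exogenous chicken ERa-Gal4 chimera activity was assessed in transfected human liver HepG2 cells after 24 h of treatment. Induced reporter mRNA was quantified fluorescently by capillary electrophoresis, with DMSO as baseline.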

[3] = test system: zebrafish Estrogen Receptor (ER2a), gene 317734; assay: ATG_zfER2a_XSP2: Attagene TRANS-FACTORIAL Multi-Species (XSP2) HepG2 Assay for zebrafish Estrogen Receptor (ER2a) (AID 2283818);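 further: hits raise reporter mRNA so AC50 reflects activation of zebrafish ER2a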
Summary of the method: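 Multiplexed trans-reporter readout: RT-PCR then capillary electrophoresis of reporter transcripts after 24 h compound treatment. Human HepG2 carries transfected zebrafish ER2a-Gal4 chimera; 3 nM 6-alpha-fluorotestosterone plus 1.5 nM norgestrel present. Induction scored against DMSO.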

[4] = test system: frog Estrogen Receptor (ER), gene 398734; assay: ATG_frER1_XSP2: Attagene TRANS-FACTORIAL Multi-Species (XSP2) HepG2 Assay for frog Estrogen Receptor (ER) (AID 2283821);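 further: hits raise reporter mRNA above DMSO baseline so potency means agonist or activator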
Description: ATG_XSP2_multi-species_TRANS is a cell-based, multiplexed assay created by modifying the existing Attagene TRANS-FACTORIAL system to include a panel of nuclear receptors from some or all the following species: human (Homo sapiens), mouse (Mus musculus), frog (Xenopus laevis), zebrafish (Danio rerio), chicken (Gallus gallus), and turtle (Chrysemys picta). The ECOTOX-FACTORIAL format uses HepG2, a human liver cell line, with measurements taken at 24 hours after chemical dosing in a 24-well plate. Xsp2 included 3 nM 6-alpha-fluorotestosterone and 1.5 nM norgestrel to stimulate the androgen receptor.ATG_frER1_XSP2 is one of 29 assay components measured or calculated from the ATG_XSP2_multi-species_TRANS assay. It is designed to make measurements of mRNA induction, a form of inducible reporter, as detected with fluorescence intensity signals by Reverse transcription polymerase chain reaction (RT-PCR) and Capillary electrophoresis technology.The assay endpoint ATG_frER1_XSP2 was analyzed in the positive analysis fitting direction relative to DMSO as the negative control and baseline of activity. […] Furthermore, this assay endpoint can be referred to as a primary readout, because this assay has produced multiple assay endpoints where this one serves a reporter gene function. […]

[5] = test system: zebrafish Estrogen Receptor (ER2b), gene 317733; assay: ATG_zfER2b_XSP2: Attagene TRANS-FACTORIAL Multi-Species (XSP2) HepG2 Assay for zebrafish Estrogen Receptor (ER2b) (AID 2283823);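 further: fitted upward as reporter gain over DMSO so potency reflects activation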
Summary of the method: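 In this multiplexed trans-activation format, HepG2 cells expressing exogenous NR-Gal4 fusions drive GAL4-UAS reporters. Exposure lasts 24 h, and reporter mRNA induction is read by RT-PCR with capillary electrophoresis detection.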

[6] = target: Estrogen receptor (Homo sapiens) (UniProt P03372); assay: ATG_hERa_XSP2: Attagene TRANS-FACTORIAL Multi-Species (XSP2) HepG2 Assay for human Estrogen Receptor (ERa) (AID 2283827)
Summary of the method: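 Trans-activation of exogenous human ERa-Gal4 chimera read in HepG2 as reporter transcript after 24 h exposure; medium included 3 nM 6-alpha-fluorotestosterone and 1.5 nM norgestrel. Quantified by RT-PCR with capillary electrophoresis, positive-direction fitting against DMSO.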

[7] = test system: frog Estrogen Receptor (ER2), gene 100174814; assay: ATG_frER2_XSP2: Attagene TRANS-FACTORIAL Multi-Species (XSP2) HepG2 Assay for frog Estrogen Receptor (ER2) (AID 2283828)
Summary of the method: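 Induction of reporter mRNA, baseline set by DMSO, is the endpoint. The panel was run in transfected HepG2 cells over 24 h, with 3 nM 6-alpha-fluorotestosterone and 1.5 nM norgestrel present to stimulate androgen receptor.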

[8] = target: Peroxisome proliferator-activated receptor gamma (Homo sapiens) (UniProt P37231); assay: ATG_hPPARg_XSP2: Attagene TRANS-FACTORIAL Multi-Species (XSP2) HepG2 Assay for human Peroxisome Proliferator-activated Receptor gamma (PPARg) (AID 2283829);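 further: actives raise reporter mRNA above DMSO so AC50 reflects PPARg activation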
Summary of the method: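 Multiplexed transactivation in transfected HepG2 liver cells. Gal4-chimeric receptor activity reported as induced reporter transcript after 24 h.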

[9] = target: mouse Peroxisome Proliferator-activated Receptor gamma (PPARg), Pparg (gene 19016) (UniProt P37238); assay: ATG_mPPARg_XSP2: Attagene TRANS-FACTORIAL Multi-Species (XSP2) HepG2 Assay for mouse Peroxisome Proliferator-activated Receptor gamma (PPARg) (AID 2283830);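 further: hits are gains in reporter mRNA above DMSO so AC50 marks activation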
Summary of the method: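 Multiplexed TRANS reporter readout: after 24 h chemical exposure of transfected HepG2 cells (with 3 nM 6-alpha-fluorotestosterone, 1.5 nM norgestrel present), RNA reverse-transcribed, amplified, 6-FAM-labelled and resolved by capillary electrophoresis; mouse PPARg-Gal4 induction scored against DMSO.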

[10] = test system: chicken Androgen Receptor (AR), gene 422165; assay: ATG_chAR_XSP2: Attagene TRANS-FACTORIAL Multi-Species (XSP2) HepG2 Assay for chicken Androgen Receptor (AR) (AID 2283819);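 further: hits raise reporter mRNA above DMSO so potency is for activation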
Summary of the method: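 Readout is reporter mRNA induction via RT-PCR/capillary electrophoresis after 24 h chemical exposure, positive direction relative to DMSO. Transiently transfected HepG2 express chimeric chicken AR–GAL4; AR stimulated by 3 nM 6-alpha-fluorotestosterone and 1.5 nM norgestrel.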

Measured: AC50

Sequence of Peroxisome proliferator-activated receptor gamma (Homo sapiens) (P37231 whole entry, looked up, the tested form may be a part): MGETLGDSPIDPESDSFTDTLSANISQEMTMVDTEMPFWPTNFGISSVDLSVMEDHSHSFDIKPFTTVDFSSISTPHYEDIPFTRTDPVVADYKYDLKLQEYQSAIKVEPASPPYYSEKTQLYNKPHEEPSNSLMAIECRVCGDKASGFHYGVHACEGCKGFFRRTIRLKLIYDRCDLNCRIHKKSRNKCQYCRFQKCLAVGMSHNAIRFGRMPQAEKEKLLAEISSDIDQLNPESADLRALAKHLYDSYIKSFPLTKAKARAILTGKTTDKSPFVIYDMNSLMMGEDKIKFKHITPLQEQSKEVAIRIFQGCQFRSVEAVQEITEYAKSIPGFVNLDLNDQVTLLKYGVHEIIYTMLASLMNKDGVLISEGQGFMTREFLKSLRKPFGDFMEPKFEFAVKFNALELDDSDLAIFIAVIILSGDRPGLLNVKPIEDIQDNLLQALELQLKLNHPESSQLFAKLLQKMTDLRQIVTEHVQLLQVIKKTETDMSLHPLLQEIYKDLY
Sequence of mouse Peroxisome Proliferator-activated Receptor gamma (PPARg), Pparg (gene 19016) (P37238 whole entry, looked up, the tested form may be a part): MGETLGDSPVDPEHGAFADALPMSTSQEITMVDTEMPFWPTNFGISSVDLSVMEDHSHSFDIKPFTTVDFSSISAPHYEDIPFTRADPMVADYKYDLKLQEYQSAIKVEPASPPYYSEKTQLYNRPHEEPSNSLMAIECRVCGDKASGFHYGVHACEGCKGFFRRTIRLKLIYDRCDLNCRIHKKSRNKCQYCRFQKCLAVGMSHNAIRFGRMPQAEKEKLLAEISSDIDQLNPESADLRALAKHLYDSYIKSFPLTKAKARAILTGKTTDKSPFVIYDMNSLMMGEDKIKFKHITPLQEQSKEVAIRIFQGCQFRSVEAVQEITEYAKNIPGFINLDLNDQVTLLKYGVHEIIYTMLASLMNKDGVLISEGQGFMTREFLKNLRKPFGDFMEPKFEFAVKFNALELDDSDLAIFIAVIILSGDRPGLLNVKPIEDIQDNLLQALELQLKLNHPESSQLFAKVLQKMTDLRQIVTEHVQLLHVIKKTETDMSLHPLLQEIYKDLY
Sequence of Estrogen receptor (Homo sapiens) (P03372 whole entry, looked up, the tested form may be a part): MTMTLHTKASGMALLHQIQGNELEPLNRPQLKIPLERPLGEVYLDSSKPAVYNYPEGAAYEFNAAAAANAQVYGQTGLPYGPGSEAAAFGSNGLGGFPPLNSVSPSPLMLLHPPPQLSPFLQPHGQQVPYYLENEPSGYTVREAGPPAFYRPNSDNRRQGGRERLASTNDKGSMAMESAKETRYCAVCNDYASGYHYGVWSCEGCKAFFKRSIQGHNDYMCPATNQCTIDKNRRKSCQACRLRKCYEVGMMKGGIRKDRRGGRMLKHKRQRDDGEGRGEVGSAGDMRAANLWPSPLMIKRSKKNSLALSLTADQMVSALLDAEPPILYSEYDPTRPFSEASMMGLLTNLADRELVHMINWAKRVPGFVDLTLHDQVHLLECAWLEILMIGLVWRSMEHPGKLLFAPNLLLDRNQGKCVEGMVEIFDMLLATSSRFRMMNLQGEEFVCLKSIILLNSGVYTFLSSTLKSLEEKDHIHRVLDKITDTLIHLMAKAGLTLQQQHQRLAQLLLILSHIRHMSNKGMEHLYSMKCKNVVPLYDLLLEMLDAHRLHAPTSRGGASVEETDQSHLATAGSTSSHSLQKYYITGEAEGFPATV
Sequence of chicken Estrogen Receptor (ERa), ESR1 (gene 396099) (P06212 whole entry, looked up, the tested form may be a part): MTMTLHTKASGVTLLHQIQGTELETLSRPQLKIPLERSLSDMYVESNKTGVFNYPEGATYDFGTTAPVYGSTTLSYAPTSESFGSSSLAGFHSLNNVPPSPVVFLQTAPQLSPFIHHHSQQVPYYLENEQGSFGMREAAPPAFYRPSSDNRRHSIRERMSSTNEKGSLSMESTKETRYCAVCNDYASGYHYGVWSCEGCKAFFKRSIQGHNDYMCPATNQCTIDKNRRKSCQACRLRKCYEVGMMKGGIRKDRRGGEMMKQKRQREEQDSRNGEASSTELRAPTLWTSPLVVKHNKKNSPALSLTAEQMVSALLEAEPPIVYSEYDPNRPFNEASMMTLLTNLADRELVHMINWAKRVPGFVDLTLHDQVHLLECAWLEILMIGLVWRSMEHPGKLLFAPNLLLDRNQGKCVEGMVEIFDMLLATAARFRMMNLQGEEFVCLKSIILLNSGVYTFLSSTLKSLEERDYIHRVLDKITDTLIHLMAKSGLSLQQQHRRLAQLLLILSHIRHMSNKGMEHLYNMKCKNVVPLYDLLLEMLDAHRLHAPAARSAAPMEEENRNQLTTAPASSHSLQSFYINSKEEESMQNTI
Sequence of zebrafish Estrogen Receptor (ER1), esr1 (gene 259252) (P57717 whole entry, looked up, the tested form may be a part): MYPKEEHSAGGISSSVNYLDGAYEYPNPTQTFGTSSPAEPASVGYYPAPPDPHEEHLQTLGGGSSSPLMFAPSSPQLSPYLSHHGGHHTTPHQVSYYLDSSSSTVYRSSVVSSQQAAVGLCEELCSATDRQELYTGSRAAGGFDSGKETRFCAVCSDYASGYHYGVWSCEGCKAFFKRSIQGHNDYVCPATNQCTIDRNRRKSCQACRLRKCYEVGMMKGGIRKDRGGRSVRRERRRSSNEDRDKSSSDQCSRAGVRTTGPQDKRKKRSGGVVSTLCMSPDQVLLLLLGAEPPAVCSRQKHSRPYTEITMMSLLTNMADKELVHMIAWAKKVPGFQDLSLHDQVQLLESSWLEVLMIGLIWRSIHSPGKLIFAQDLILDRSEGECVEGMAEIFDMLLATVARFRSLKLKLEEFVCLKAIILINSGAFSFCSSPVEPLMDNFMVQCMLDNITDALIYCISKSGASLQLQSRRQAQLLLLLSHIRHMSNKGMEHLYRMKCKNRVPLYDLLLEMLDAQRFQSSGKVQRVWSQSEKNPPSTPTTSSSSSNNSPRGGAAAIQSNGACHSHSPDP

CC(C)C(=O)Nc1ccc([N+](=O)[O-])c(C(F)(F)F)c1
active: [4] 26.3 µM | [5] 70.8 µM | [6] 27.2 µM | [8] 53.9 µM | [9] 82.6 µM
inactive: [1] | [2] | [3] | [7]

CCN(CC)C(=S)SSC(=S)N(CC)CC
active: [8] 34.9 µM | [9] 42.9 µM
inactive: [5]

C=CCc1cc(S(=O)(=O)c2ccc(O)c(CC=C)c2)ccc1O
inactive: [3] | [7]
active: [2] 3.5 µM | [10] 8.4 µM | [4] 8.79 µM | [5] 17.4 µM | [6] 2.71 µM | [8] 5.26 µM | [9] 19.2 µM
